Test results published in PubChem BioAssay (NCI).
The panel holds about 79,000 compounds, 15% with a hit somewhere; the sample as a whole holds those more often. Active and inactive are the calls of the source. Cut-off read from the data, not from the text of the source: active = growth inhibition above about 70%; inactive = the rest.

How the values were obtained:
[1] = NCI Yeast Anticancer Drug Screen. Data for the mec2-1 strain (AID 157); conditions: S. cerevisiae mec2-1 strain, active compounds read high
In short: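 Strain: mec2-1 (DNA repair/cell cycle alteration). Compound exposure, then growth measured; inhibition expressed relative to vehicle.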

[2] = NCI Yeast Anticancer Drug Screen. Data for the rad14 strain (AID 159);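 note: 0% = growth of vehicle-treated control cultures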; conditions: S. cerevisiae rad14 strain growth inhibition, active compounds read high
In short: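 Test compounds were applied to a repair-deficient yeast strain. Its growth was then compared with that of cultures given vehicle alone, and inhibition was expressed relative to those controls.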

[3] = NCI Yeast Anticancer Drug Screen. Data for the sgs1 mgt1 strain (AID 161);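 note: 0% = growth of cultures given vehicle only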; conditions: S. cerevisiae sgs1 mgt1 strain, active compounds read high
In short: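 Genetically altered yeast, compound exposure, growth inhibition relative to vehicle.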

[4] = NCI Yeast Anticancer Drug Screen. Data for the CLN2oe strain (AID 163);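 note: 0% = growth of vehicle-only control cultures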; conditions: S. cerevisiae CLN2oe strain, active compounds read high
In short: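 Growth of a genetically modified yeast strain is measured after compound exposure and compared with cultures given vehicle alone.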

[5] = NCI Yeast Anticancer Drug Screen. Data for the cln2 rad14 strain (AID 165);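 note: 0% = growth equal to vehicle treated cultures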; conditions: S. cerevisiae cln2 rad14 strain, active compounds read high
In short: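 Compounds are applied to the cln2 rad14 yeast strain, and growth is then compared with that of vehicle-treated cultures to give inhibition.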

[6] = NCI Yeast Anticancer Drug Screen. Data for the bub3 strain (AID 167); conditions: S. cerevisiae bub3 mutant strain, active compounds read high
In short: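 Yeast carrying a defined mutation is treated with each compound, and growth is compared with that of vehicle-exposed cells to give inhibition.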

[7] = NCI Yeast Anticancer Drug Screen. Data for the wt2 strain (AID 169);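 note: 0% = growth of vehicle-treated yeast cultures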; conditions: S. cerevisiae wt2 strain growth inhibition, active compounds read high
In short: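 This strain belongs to a panel of yeast strains with defined genetic alterations in DNA damage repair or cell cycle control. Compounds are applied, and growth inhibition is measured against vehicle-treated cultures.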

[8] = NCI Yeast Anticancer Drug Screen. Data for the mlh1 strain (AID 171);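 note: 0% = growth of vehicle-treated control cultures of the same strain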; conditions: S. cerevisiae mlh1 strain growth inhibition, active compounds read high
In short: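 Growth of the mutant yeast strain after compound exposure, expressed as inhibition relative to vehicle-only controls.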

[9] = NCI Yeast Anticancer Drug Screen. Data for the sgs1 strain (AID 173);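 note: 0% = growth of vehicle-only control cultures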; conditions: S. cerevisiae sgs1 mutant, active compounds read high
In short: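 Growth of a yeast strain bearing a defined genetic alteration is measured after compound treatment. Inhibition is expressed relative to vehicle-only controls.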

[10] = NCI Yeast Anticancer Drug Screen. Data for the mlh1 rad18 strain (AID 175); conditions: S. cerevisiae mlh1 rad18 strain growth inhibition, active compounds read high
In short: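 Read-out is yeast growth inhibition, calculated against vehicle-only controls. The compound was applied to a strain engineered with DNA damage repair alterations.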

[11] = NCI Yeast Anticancer Drug Screen. Data for the rad18 strain (AID 177); conditions: S. cerevisiae rad18 mutant growth inhibition, active compounds read high
In short: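 Growth of the mutant yeast strain after compound exposure, normalised to vehicle-only cultures.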

[12] = NCI Yeast Anticancer Drug Screen. Data for the rad52 strain (AID 147);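 note: 0% = growth of vehicle-treated control cultures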; conditions: S. cerevisiae rad52 mutant growth inhibition, active compounds read high
In short: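 Compounds are applied to a genetically defined yeast strain lacking normal DNA damage repair, and inhibition of growth is expressed relative to cultures given vehicle only.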

[13] = NCI Yeast Anticancer Drug Screen. Data for the wt1 strain (AID 149);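 note: 0% = growth of vehicle-treated wt1 cultures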; conditions: S. cerevisiae wt1 strain (SPY 50644) growth inhibition, active compounds read high
In short: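 wt1 yeast, compound-treated; % growth inhibition vs vehicle control.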

[14] = NCI Yeast Anticancer Drug Screen. Data for the rad50EPP+ strain (AID 151);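 note: 0% = growth of vehicle-treated control cultures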; conditions: S. cerevisiae rad50 mutant strain, active compounds read high
In short: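 Compounds were applied to the rad50EPP+ yeast strain, which bears a defined DNA repair alteration, and growth inhibition was determined relative to vehicle-treated cultures.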

[15] = NCI Yeast Anticancer Drug Screen. Data for the mgt1 strain (AID 153); conditions: S. cerevisiae mgt1 mutant growth inhibition, active compounds read high
In short: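 Strain: mgt1 yeast, one of a set carrying defined DNA damage repair or cell cycle control alterations. Compound-treated growth compared with vehicle.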

[16] = NCI Yeast Anticancer Drug Screen. Data for the rad50 strain (AID 155);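 note: 0% = growth of vehicle-only cultures of the same strain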; conditions: S. cerevisiae rad50 strain growth inhibition, active compounds read high
In short: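 Genetically altered yeast (DNA repair pathway); compound treatment; growth inhibition vs vehicle ctrl.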

[17] = at 5.0 µM (retest, dose inferred, filed as 0.5)
[18] = at 50.0 µM (retest, dose inferred, filed as 5.0)

Measured: growth inhibition

COC(=O)C1=C(C(=O)OC)SC2(S1)C(C(=O)OC)=C(C(=O)OC)Sc1c2ssc1=O
active: [1]; at 11.0 µM 85% | [1]; at 33.0 µM 98% | [1]; [18] 95% | [1]; at 50.0 µM 86.2% | [1]; at 100.0 µM 88% | [2]; at 11.0 µM 80% | [2]; at 33.0 µM 99% | [2]; at 100.0 µM 92% | [3]; [18] 95% | [3]; at 50.0 µM 84.1% | [4]; at 11.0 µM 91% | [4]; at 33.0 µM 98% | [4]; at 100.0 µM 91% | [5]; [17] 70% | [5]; [18] 95% | [5]; at 50.0 µM 86.2% | [6]; at 11.0 µM 88% | [6]; at 33.0 µM 98% | [6]; [18] 94% | [6]; at 50.0 µM 78.8% | [6]; at 100.0 µM 91% | [7]; at 11.0 µM 99% | [7]; at 33.0 µM 96% | [7]; at 100.0 µM 89% | [8]; at 11.0 µM 88% | [8]; at 33.0 µM 99% | [8]; at 100.0 µM 92% | [9]; at 11.0 µM 87% | [9]; at 33.0 µM 99% | [9]; at 100.0 µM 93% | [10]; [18] 96% | [10]; at 50.0 µM 86.8% | [11]; at 11.0 µM 91% | [11]; at 33.0 µM 95% | [11]; at 100.0 µM 90%
inactive: [1]; [17] 17% | [2]; at 1.2 µM 27% | [2]; at 3.7 µM 30% | [3]; [17] 26% | [4]; at 1.2 µM 14% | [4]; at 3.7 µM 26% | [6]; at 1.2 µM 23% | [6]; at 3.7 µM 32% | [6]; [17] 55% | [7]; at 1.2 µM 21% | [7]; at 3.7 µM 54% | [8]; at 1.2 µM 44% | [8]; at 3.7 µM 51% | [9]; at 1.2 µM 43% | [9]; at 3.7 µM 58% | [10]; [17] 26% | [11]; at 1.2 µM 30% | [11]; at 3.7 µM 55%

C[N+](C)(C)CC1CCCC(C[N+](C)(C)C)C1=O (centres undefined)
inactive: [12]; at 1.2 µM 0% | [12]; at 3.7 µM 1% | [12]; at 11.0 µM 9% | [12]; at 33.0 µM 34% | [13]; at 1.2 µM -1% | [13]; at 3.7 µM 3% | [13]; at 11.0 µM -1% | [13]; at 33.0 µM 13% | [14]; at 1.2 µM -3% | [14]; at 3.7 µM 3% | [14]; at 11.0 µM 13% | [14]; at 33.0 µM 64% | [15]; at 1.2 µM 0% | [15]; at 3.7 µM 2% | [15]; at 11.0 µM 5% | [15]; at 33.0 µM 27% | [16]; at 1.2 µM 2% | [16]; at 3.7 µM -18% | [16]; [17] 1% | [16]; at 11.0 µM 37% | [16]; at 33.0 µM 63% | [16]; [18] 35% | [1]; at 1.2 µM 1% | [1]; at 3.7 µM 5% | [1]; [17] 6% | [1]; at 11.0 µM 10% | [1]; at 33.0 µM 25% | [1]; [18] -19% | [2]; at 1.2 µM -1% | [2]; at 3.7 µM 0% | [2]; at 11.0 µM 8% | [2]; at 33.0 µM 38% | [3]; [17] 3% | [3]; [18] 50% | [3]; at 50.0 µM 68.3% | [4]; at 1.2 µM 0% | [4]; at 3.7 µM 1% | [4]; at 11.0 µM 6% | [4]; at 33.0 µM 12% | [4]; at 100.0 µM 24% | [5]; [17] 6% | [5]; [18] 21% | [5]; at 50.0 µM 25.5% | [6]; at 1.2 µM -1% | [6]; at 3.7 µM 4% | [6]; [17] -45% | [6]; at 11.0 µM 4% | [6]; at 33.0 µM 44% | [6]; [18] 41% | [7]; at 1.2 µM -3% | [7]; at 3.7 µM 7% | [7]; at 11.0 µM 2% | [7]; at 33.0 µM 5% | [8]; at 1.2 µM 0% | [8]; at 3.7 µM 3% | [8]; at 11.0 µM 7% | [8]; at 33.0 µM 26% | [9]; at 1.2 µM -1% | [9]; at 3.7 µM 3% | [9]; at 11.0 µM 15% | [9]; at 33.0 µM 64% | [10]; [17] 8% | [10]; [18] 62% | [11]; at 1.2 µM 1% | [11]; at 3.7 µM 13% | [11]; at 11.0 µM 44%
active: [12]; at 100.0 µM 96% | [13]; at 100.0 µM 98% | [14]; at 100.0 µM 99% | [15]; at 100.0 µM 99% | [16]; at 50.0 µM 91.8% | [16]; at 100.0 µM 99% | [1]; at 50.0 µM 99.8% | [1]; at 100.0 µM 98% | [2]; at 100.0 µM 99% | [6]; at 50.0 µM 89.2% | [6]; at 100.0 µM 99% | [7]; at 100.0 µM 94% | [8]; at 100.0 µM 99% | [9]; at 100.0 µM 99% | [10]; at 50.0 µM 97.2% | [11]; at 33.0 µM 93% | [11]; at 100.0 µM 98%

c1ccc2cc3n[se]nc3cc2c1
active: [12]; at 100.0 µM 96% | [13]; at 100.0 µM 72% | [14]; at 100.0 µM 86% | [15]; at 100.0 µM 94% | [16]; at 33.0 µM 79% | [16]; at 50.0 µM 97.5% | [16]; at 100.0 µM 96% | [1]; at 100.0 µM 93% | [2]; at 100.0 µM 98% | [4]; at 100.0 µM 78% | [6]; at 100.0 µM 96% | [7]; at 100.0 µM 95% | [8]; at 100.0 µM 97% | [9]; at 100.0 µM 91% | [10]; at 50.0 µM 76.2% | [11]; at 100.0 µM 96%
inactive: [12]; at 1.2 µM 2% | [12]; at 3.7 µM 5% | [12]; at 11.0 µM 17% | [12]; at 33.0 µM 47% | [13]; at 1.2 µM 5% | [13]; at 3.7 µM 2% | [13]; at 11.0 µM 6% | [13]; at 33.0 µM 13% | [14]; at 1.2 µM 2% | [14]; at 3.7 µM 13% | [14]; at 11.0 µM 33% | [14]; at 33.0 µM 64% | [15]; at 1.2 µM 6% | [15]; at 3.7 µM 7% | [15]; at 11.0 µM 5% | [15]; at 33.0 µM 27% | [16]; at 1.2 µM 3% | [16]; at 3.7 µM 5% | [16]; [17] -14% | [16]; at 11.0 µM 19% | [16]; [18] 55% | [1]; at 1.2 µM 1% | [1]; at 3.7 µM 2% | [1]; [17] -14% | [1]; at 11.0 µM 8% | [1]; at 33.0 µM 16% | [1]; [18] 3% | [1]; at 50.0 µM 39.4% | [2]; at 1.2 µM 3% | [2]; at 3.7 µM 4% | [2]; at 11.0 µM 5% | [2]; at 33.0 µM 18% | [3]; [17] -15% | [3]; [18] 44% | [3]; at 50.0 µM 45.2% | [4]; at 1.2 µM -5% | [4]; at 3.7 µM 0% | [4]; at 11.0 µM 15% | [4]; at 33.0 µM 14% | [5]; [17] -21% | [5]; [18] 2% | [5]; at 50.0 µM -2.35% | [6]; at 1.2 µM -1% | [6]; at 3.7 µM 1% | [6]; [17] 13% | [6]; at 11.0 µM 4% | [6]; at 33.0 µM 28% | [6]; [18] 25% | [6]; at 50.0 µM 56.8% | [7]; at 1.2 µM 0% | [7]; at 3.7 µM 1% | [7]; at 11.0 µM 8% | [7]; at 33.0 µM 26% | [8]; at 1.2 µM 2% | [8]; at 3.7 µM 4% | [8]; at 11.0 µM 11% | [8]; at 33.0 µM 34% | [9]; at 1.2 µM 2% | [9]; at 3.7 µM 4% | [9]; at 11.0 µM 12% | [9]; at 33.0 µM 33% | [10]; [17] -11% | [10]; [18] 24% | [11]; at 1.2 µM 4% | [11]; at 3.7 µM 13% | [11]; at 11.0 µM 4% | [11]; at 33.0 µM 68%
